Read-outs that look alike come from different tables or passages of the source.
Experiments:
Parameters in all cases: species or system human, MV4-11 + K-562 + COLO205 + SK-N-BE2 + OVCAR-8
[1] = tested on: ACVR1B; settings: read-out: apparent Kd, compound concentrations: 100 nM and 1000 nM (sheet 'Samples'), n = 1
[2] = tested on: CAMK4; settings: read-out: apparent Kd; compound concentrations: 100 nM and 1000 nM (sheet 'Samples'), CATDS: 0.20736458349595299; n = 1
[3] = tested on: COX5A; settings: read-out: apparent Kd; compound concentrations: 100 nM and 1000 nM (sheet 'Samples'), CATDS: 0.27607589651393999; n = 1
[4] = tested on: DDR1; settings: read-out: apparent Kd, compound concentrations: 100 nM and 1000 nM (sheet 'Samples'), n = 1
[5] = tested on: ACVR1; settings: read-out: apparent Kd, compound concentrations: 100 nM and 1000 nM (sheet 'Samples'), n = 1
[6] = tested on: CSNK1A1; settings: read-out: apparent Kd, compound concentrations: 100 nM and 1000 nM (sheet 'Samples'), n = 1
[7] = tested on: CSNK1D; settings: read-out: apparent Kd, compound concentrations: 100 nM and 1000 nM (sheet 'Samples'), n = 1
[8] = tested on: CSNK1E; settings: read-out: apparent Kd, compound concentrations: 100 nM and 1000 nM (sheet 'Samples'), n = 1
[9] = tested on: DDR2; settings: read-out: apparent Kd, compound concentrations: 100 nM and 1000 nM (sheet 'Samples'), n = 1
[10] = tested on: GAK; settings: read-out: apparent Kd, compound concentrations: 100 nM and 1000 nM (sheet 'Samples'), n = 1
[11] = tested on: MAPK10; settings: read-out: apparent Kd, compound concentrations: 100 nM and 1000 nM (sheet 'Samples'), n = 1
[12] = tested on: MAPK11; settings: read-out: apparent Kd, compound concentrations: 100 nM and 1000 nM (sheet 'Samples'), n = 1
[13] = tested on: MAPK14; settings: read-out: apparent Kd, compound concentrations: 100 nM and 1000 nM (sheet 'Samples'), n = 1
[14] = tested on: MAPK9; settings: read-out: apparent Kd, compound concentrations: 100 nM and 1000 nM (sheet 'Samples'), n = 1
[15] = tested on: MAPKAPK2; settings: read-out: apparent Kd, compound concentrations: 100 nM and 1000 nM (sheet 'Samples'), n = 1
[16] = tested on: PRKD2; settings: read-out: apparent Kd, compound concentrations: 100 nM and 1000 nM (sheet 'Samples'), n = 1
[17] = tested on: RIPK2; settings: read-out: apparent Kd, compound concentrations: 100 nM and 1000 nM (sheet 'Samples'), n = 1
[18] = tested on: TGFBR1; settings: read-out: apparent Kd, compound concentrations: 100 nM and 1000 nM (sheet 'Samples'), n = 1
[19] = tested on: CIT; settings: read-out: apparent Kd; compound concentrations: 100 nM and 1000 nM (sheet 'Samples'), CATDS: 4.5392232292010899E-2; n = 1
[20] = tested on: JAK1; settings: read-out: apparent Kd; compound concentrations: 100 nM and 1000 nM (sheet 'Samples'), CATDS: 2.6628241709745499E-2; n = 1
[21] = tested on: MAPK8; settings: read-out: apparent Kd; compound concentrations: 100 nM and 1000 nM (sheet 'Samples'), CATDS: 2.73704072863558E-2; n = 1
[22] = tested on: MYLK3; settings: read-out: apparent Kd; compound concentrations: 100 nM and 1000 nM (sheet 'Samples'), CATDS: 2.9739343508474202E-2; n = 1
[23] = tested on: NLK; settings: read-out: apparent Kd; compound concentrations: 100 nM and 1000 nM (sheet 'Samples'), CATDS: 4.6610928560784803E-2; n = 1
[24] = tested on: PKN3; settings: read-out: apparent Kd; compound concentrations: 100 nM and 1000 nM (sheet 'Samples'), CATDS: 2.84976438170014E-2; n = 1
[25] = tested on: PRKD3; settings: read-out: apparent Kd; compound concentrations: 100 nM and 1000 nM (sheet 'Samples'), CATDS: 2.77377290368628E-2; n = 1
[26] = tested on: RIPK3; settings: read-out: apparent Kd; compound concentrations: 100 nM and 1000 nM (sheet 'Samples'), CATDS: 2.3985776131164802E-2; n = 1
[27] = tested on: TNIK; settings: read-out: apparent Kd; compound concentrations: 100 nM and 1000 nM (sheet 'Samples'), CATDS: 2.6108076869188701E-2; n = 1

Compound: COc1ccc2cc(-c3c(-c4ccncc4)nc(-c4ccc(S(C)=O)cc4)n3C)ccc2c1 (stereo not drawn) [SB-437013]
- potency estimated from few doses ([1]; CATDS: 0.34398750715430798): 0.81 µM
- potency estimated from few doses [2]: 2.24 µM
- potency estimated from few doses [3]: 1.19 µM
- potency estimated from few doses ([4]; CATDS: 0.21513236479032799): 2.04 µM

Compound: CN1CCN(CCCNc2nccc(-c3c(-c4ccc(F)cc4)nn4cc(C(N)=O)ccc34)n2)CC1 [GW622475X]
- potency estimated from few doses ([1]; CATDS: 0.21340745676279499): 0.0165 µM
- potency estimated from few doses ([5]; CATDS: 4.9335047128928999E-2): 0.488 µM
- potency estimated from few doses ([6]; CATDS: 5.98915782601789E-2): 0.252 µM
- potency estimated from few doses ([7]; CATDS: 0.221506901273927): 0.0156 µM
- potency estimated from few doses ([8]; CATDS: 9.6112931202447002E-2): 0.0723 µM
- potency estimated from few doses ([4]; CATDS: 4.72879881828875E-2): 0.576 µM
- potency estimated from few doses ([9]; CATDS: 3.7607039392505398E-2): 1.9 µM
- potency estimated from few doses ([10]; CATDS: 4.4963876201462499E-2): 0.712 µM
- potency estimated from few doses ([11]; CATDS: 4.8287227118758103E-2): 0.53 µM
- potency estimated from few doses ([12]; CATDS: 4.7431075480448899E-2): 0.569 µM
- potency estimated from few doses ([13]; CATDS: 0.132847798162957): 0.0369 µM
- potency estimated from few doses ([14]; CATDS: 6.4628535375358898E-2): 0.2 µM
- potency estimated from few doses ([15]; CATDS: 0.150637698751246): 0.0293 µM
- potency estimated from few doses ([16]; CATDS: 3.69212062314868E-2): 2.18 µM
- potency estimated from few doses ([17]; CATDS: 5.3537616523073803E-2): 0.363 µM
- potency estimated from few doses ([18]; CATDS: 8.1591289102362505E-2): 0.107 µM

Compound: Nc1nccc(-c2c(-c3ccc(F)cc3)ncn2C2CCC(O)CC2)n1 (stereo not drawn) [SB-223133]
- potency estimated from few doses ([1]; CATDS: 5.67589208103269E-2): 0.0745 µM
- potency estimated from few doses ([5]; CATDS: 2.5761015840506201E-2): 1.35 µM
- potency estimated from few doses [19]: 0.14 µM
- potency estimated from few doses ([6]; CATDS: 0.114009601510889): 0.015 µM
- potency estimated from few doses ([7]; CATDS: 0.391959397884028): 0.00172 µM
- potency estimated from few doses ([8]; CATDS: 0.26273499221924201): 0.0032 µM
- potency estimated from few doses ([4]; CATDS: 4.8095496683990102E-2): 0.118 µM
- potency estimated from few doses ([9]; CATDS: 4.5410766330070199E-2): 0.14 µM
- potency estimated from few doses ([10]; CATDS: 2.6841490369303E-2): 1.07 µM
- potency estimated from few doses [20]: 1.12 µM
- potency estimated from few doses ([11]; CATDS: 4.9321772364443003E-2): 0.11 µM
- potency estimated from few doses ([12]; CATDS: 2.6556217045786298E-2): 1.14 µM
- potency estimated from few doses ([13]; CATDS: 9.6245202156368906E-2): 0.0214 µM
- potency estimated from few doses [21]: 0.969 µM
- potency estimated from few doses ([14]; CATDS: 5.3906209351099597E-2): 0.0856 µM
- potency estimated from few doses ([15]; CATDS: 8.8407398731798204E-2): 0.0258 µM
- potency estimated from few doses [22]: 0.653 µM
- potency estimated from few doses [23]: 0.129 µM
- potency estimated from few doses [24]: 0.794 µM
- potency estimated from few doses ([16]; CATDS: 2.85113335407263E-2): 0.793 µM
- potency estimated from few doses [25]: 0.906 µM
- potency estimated from few doses ([17]; CATDS: 7.8449677339207394E-2): 0.0337 µM
- potency estimated from few doses [26]: 2.14 µM
- potency estimated from few doses ([18]; CATDS: 3.9958881168014597E-2): 0.21 µM
- potency estimated from few doses [27]: 1.25 µM

From paper PMC11062922 (Nature Chemical Biology, 2023)
